Laboratory results taken from PubChem BioAssay (NCI).
This is part of a sample that, as a whole, favours compounds with a hit. Of some 83,000 tested, about 20% had one in any assay.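 Growth was measured after 48 h exposure to one concentration of compound in 96-well plates. Values under 10 count as active.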 A number with no mark means an inactive call. The source made the active and inactive calls.

How the values were obtained:
Test in all cases: NCI-60 one-dose screen, 48 h (100 = growth as untreated, 0 = no growth, -100 = all killed)
Conditions in all cases: 10 µM unless noted
[1] = system: SR leukemia
[2] = system: RPMI-8226 leukemia
[3] = system: OVCAR-8 ovarian
[4] = system: OVCAR-5 ovarian
[5] = system: OVCAR-4 ovarian
[6] = system: SK-OV-3 ovarian
[7] = system: IGROV1 ovarian
[8] = system: OVCAR-3 ovarian
[9] = system: HS 578T breast
[10] = system: NCI/ADR-RES ovarian

| Structure (SMILES) | growth [1] | growth [2] | growth [3] | growth [4] | growth [5] | growth [6] | growth [7] | growth [8] | growth [9] | growth [10] |
| --- | --- | --- | --- | --- | --- | --- | --- | --- | --- | --- |
| Nc1n[nH]c2cccc(C#Cc3cccc(C(=O)Nc4cc(C(F)(F)F)cc(C(F)(F)F)c4)c3)c12 | 49.7% | 52.6% | 82.9% | 75.9% | 85.4% | 109% | 45.7% | 90.6% | 54.9% | 74.2% |
| O=C1NC2(Nc3ccccc31)C(=O)Nc1c(Cl)cc(Cl)cc12 (stereo not given) | 93.2% | 105% | 102% | 115% | 98.9% | 107% | 91.5% | 118% | 100% | 108% |
| O=C(/C=C/c1ccccc1)Nc1ncc(Cc2ccccc2Cl)s1 | 17.9% | 25.4% | 39.5% | 44% | 70.2% | 44.4% | 31.5% | -24.2% (active) | 28.2% | 9.49% (active) |
| Cc1[nH]c(C(=O)Nc2ccccc2OC2CCNCC2)c(Cl)c1Cl | 10.1% | -45.2% (active) | 1.61% (active) | 68.7% | -72.8% (active) | 109% | 48.4% | -77.7% (active) | -19.1% (active) | 33.8% |
| CCCCCCCCCCCCCCCCCCOc1ccccc1CC(=O)OCC[N+](C)(C)C | 11.1% | 40.9% | 5.15% (active) | 31.8% | 20% | 56.2% | -61.4% (active) | 16.5% | 17.1% | 91.3% |
| O=S(=O)(NCCNc1nccc(-c2c(-c3ccc(F)c(O)c3)nc3occn23)n1)c1ccc(Cl)cc1 | 75.8% | 85.3% | 86% | 127% | 109% | 87.1% | 87.4% | 104% | 89% | 102% |
| COC1=CC(c2ccc[nH]2)=N/C1=C\c1[nH]c(C)c(CC(=O)NCc2ccccc2)c1C | -29.1% (active) | 18.4% | 19.4% | 31.5% | 46.3% | 25.7% | 38.2% | 11.1% | 24.6% | -40.7% (active) |
| O=C(N/N=C/c1c(Cl)cccc1Cl)c1cccnc1Nc1cccc(C(F)(F)F)c1 | 54.5% | 3.23% (active) | 49.4% | 53.4% | 25.1% | 27% | 31.8% | 46.8% | 112% | 31% |
| CCSC(SCC)c1ccc(Cl)cc1 | 109% | 106% | 107% | 109% | 108% | 101% | 117% | 113% | 102% | 97.1% |
| CC(=O)n1nc(C(=O)OC(C)(C)c2ccccc2)c2ccccc21 | 95.3% | 102% | 95.4% | 80.7% | 93% | 88.2% | 96.7% | 101% | 100% | 89.5% |
| COc1cc2ncnc(Nc3ccc(F)c(Cl)c3)c2cc1OCC(=O)N1CCN(c2ccccc2)CC1 | 84.4% | 83.6% | 93.5% | 75% | 85.7% | 96% | 48.9% | 87.8% | 93.9% | 80.5% |
| COc1ccccc1N1CCCCC1 | 112% | 101% | 110% | 86.2% | 109% | 100% | 101% | 114% | 101% | 106% |
| CCCNC(=O)Nc1ccc2cc3ccc(NC(=O)NCCC)cc3nc2c1 | 37.2% | 76.1% | 74.5% | 90.1% | 65.2% | 95.1% | 34.4% | 70.1% | 48.4% | 96.9% |
| CCOC(=O)[C@@H]1CSC(CC)=C(C(=O)O)N1 | -11.1% (active) | -32% (active) | 101% | 107% | 117% | 69.1% | 109% | 128% | 109% | 113% |
| O=C1/C(=C\c2ccc3nccnc3c2)SC(=S)N1CCc1ccc(O)cc1 | 68.9% | 68.2% | 98.4% | 102% | 88.1% | 113% | 94.1% | 101% | 94.3% | 101% |
| COC(=O)Nc1nc2ccc(S(=O)c3ccccc3)cc2[nH]1 (stereo not given) | 23.4% | 75.6% | 80.3% | 92.8% | 84.4% | 81.1% | 67.8% | 57.9% | 62% | 53.3% |
| Cc1csc(Nc2nc(-c3ccccn3)nc(C(Cl)(Cl)Cl)n2)n1 | 53.2% | 91.5% | 77.7% | 108% | 83.6% | 97.8% | 82.1% | 97.4% | 115% | 66.8% |
| COc1ccc(-c2nc3c(ncc4ccc(=O)[nH]c43)s2)cc1 | 45.5% | 69.2% | 83.9% | 90% | 98.8% | 102% | 67.5% | 85.5% | 88% | 74.6% |
| Cc1nc2sc(C(=O)Nc3cccc4ccccc34)c(N)c2cc1C(O)c1ccccc1 (stereo not given) | -1.98% (active) | 0.145% (active) | 5.13% (active) | 37.4% | 60% | 8.83% (active) | 14.4% | -5.29% (active) | 8.1% (active) | 2.93% (active) |
| N#Cc1ccc2c(c1)C(=O)c1c-2n(CCCN)c(=O)c2cc([N+](=O)[O-])ccc12 | -52% (active) | -45.5% (active) | -71.6% (active) | 16.6% | -82% (active) | -100% (active) | -95.6% (active) | -96.4% (active) | -77.7% (active) | -36.3% (active) |
| C=C(C)[C@@H]1CC[C@]2(C(=O)O)CC[C@]3(C)[C@H](CC[C@@H]4[C@@]5(C)CCC(NC(=O)c6cccc(OC(C)=O)c6OC(C)=O)C(C)(C)[C@@H]5CC[C@]43C)[C@@H]12 (stereo not given in full) | 3.23% (active) | -17.8% (active) | 10.7% | 1.76% (active) | 12.9% | 6.71% (active) | 5.12% (active) | 11.8% | 15.8% | 8.44% (active) |
| CN(c1cc2ncc(=O)[nH]c2cc1NC(N)=NCc1ccc(Cl)cc1)C1CCCCC1 | -22.7% (active) | 8.99% (active) | 70.4% | 73.2% | 72.7% | 84.7% | 61.6% | 82.3% | 64.2% | 115% |
| O=S(=O)(c1ccccc1)n1cc2c(c1)-c1nc(Nc3ncccn3)sc1CC2 | 74.6% | 71.3% | 65% | 95.8% | -27.9% (active) | 66% | 70.4% | 40.3% | 22.4% | 53% |
| O=C(O)c1ccc(-n2cc(/C=N/Nc3ccccc3)c(-c3ccc(F)cc3F)n2)cc1 | 72% | 50% | 53.3% | 57.6% | 80.4% | 89.1% | 52.6% | 62.3% | 68.6% | 56.7% |
| CCCCCCCC[C@@H]1N[C@@H](C(=O)OC)Cc2c1[nH]c1ccccc21 | 107% | 95.4% | 98.6% | 89% | 91.9% | 101% | 82.9% | 101% | 91.7% | 86.5% |
| N#CC1=C(N)Oc2c(sc3c(Br)cccc23)C1c1ccc(Cl)cc1 (stereo not given) | 4.58% (active) | 12.6% | 23% | 26.3% | 61.2% | 27.1% | 27.2% | 0.89% (active) | 26.4% | 0.969% (active) |
| COc1ccc(/C=N\Nc2nc(SCCC(C)C)nc(-c3ccc(OC)cc3)c2C#N)cc1 | 4.53% (active) | 54.4% | 39.5% | 63.3% | -57.2% (active) | 56.9% | 34.5% | 12.8% | 29.4% | 74.8% |
